Experiment [1] concerns the target Cytochrome P450 1A2 (Homo sapiens) (UniProt P05177). Briefly: p450-cyp1a2 (AID 410; calls by dose curve; note: potency is the fitted concentration of half-maximal effect). The method in brief:
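O-Demethylation of luciferin 6' methyl ether by human CYP1A2 is monitored as luciferase luminescence. Substrate sits at Km (100uM); enzyme is 20nM. Values are scaled to 57 uM furafylline as maximal inhibition.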

Experiment [2] concerns the target Glucocorticoid receptor (Homo sapiens) (UniProt P04150). Briefly: GR-GFP Redistribution (AID 450;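 active = compounds whose dose series gives a full or clear partial fitted curve of increased nuclear translocation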; note: potency is the fitted concentration of half-maximal effect). The note with it: U2OS GR-GFP nuclear translocation, laser cytometry, 2 h.
Experiment [3] shares this target. Briefly: GR-EFC Redistribution (AID 451; calls by dose curve; note: potency is the fitted concentration of half-maximal effect). The note with it: CHO-K1 GR-EFC translocation, beta-gal luminescence, 2 h. The method in brief: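 CHO-K1 cells stably expressing nuclear-localized β-gal enzyme acceptor and GR fused C-terminally to the enzyme donor fragment; ligand-driven nuclear translocation restores β-gal by complementation. Compounds titrated up to 46 uM final, 2 h at 37 °C; luminescence read.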

In experiment [4] the target is Mitogen-activated protein kinase 10 (Mus musculus) (UniProt Q61831). Briefly: JNK3 AlphaScreen Assay (AID 530; active = well fitted curve in either direction with a large enough effect, not every such curve was filed as active;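 note: kinase came from lysate of stimulated human HepG2 cells; signal reports phosphorylation of biotinylated GST-cJun 1-79 at Ser73 with 10 µM ATP; % is set by controls: 0 for no effect and ±100 for the full control effect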). The method in brief:
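Phosphorylation of biotinylated GST-cJun(1-79) at Ser73 is measured by AlphaScreen proximity luminescence. Enzyme is JNK3 in HepG2 lysates activated with interleukin-1beta and tumor necrosis factor alpha; ATP is 10 uM final.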
In general terms: In Alpha technology, singlet oxygen from a donor bead excites a nearby acceptor bead.

Experiment [5] addresses 3',5'-cyclic-AMP phosphodiesterase 4B (Homo sapiens) (UniProt Q07343). Briefly: qHTS Assay for Inhibitors of PDE-IV (AID 607; active = well fitted activation curve with a large enough effect in the main read-out, with a control signal flat, not every such curve was filed as active; note: % of control where 0% means no effect). The method in brief: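 The readout is membrane depolarisation from a cAMP-sensing CNG channel, detected with a potential dye at ex 535/em 590. Cells were HEK293-derived (endogenous PDE-IV) at 1000 cells/well, titrated up to 22.9 uM final.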
A general note: qHTS replaces the single test concentration by a dilution series.

Experiment [6] can be described thus: qHTS Assay for Lipid Storage Modulators (AID 1519; calls by dose curve). The following applies: Drosophila S3 cells, BODIPY lipid droplet/cell ratio, laser cytometry, cells loaded with oleic acid; for activity change, negative = inhibition: at 57.5 µM (top of the series). The method in brief: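 Cells seeded at 5,000 per well were treated with compounds over a concentration series and loaded with oleic acid (400 uM, as added). Lipid droplet fluorescence (488 nm excitation, 500-530 nm channel) was read by laser-scanning cytometry and normalized to 20 uM Triacsin C.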

Experiment [7] addresses Dual specificity protein kinase CLK4 (Homo sapiens) (UniProt Q9HAZ1). Briefly: qHTS Assay for Inhibitors of CDC-like Kinase 4 (Kinase-Glo Assay) (AID 1770). Note: % is set by controls: 0 for no effect and ±100 for the full control effect; nearly all actives have a fitted effect of over 65% in size. The method, boiled down: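 Readout: Kinase-Glo luminescence from ATP left after a 4.5 h room-temperature reaction of 25 nM Clk4 with 100 uM RS peptide and 1 uM ATP (final). Buffer: 25 mM Tris pH 7.5, 10 mM MgCl2.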
Experiment [8] shares this target. Briefly: qHTS Assay for Inhibitors of CDC-like Kinase 4 (ADP-Glo Assay) (AID 1771). Note: % is set by controls: 0 for no effect and ±100 for the full control effect; nearly all actives have a fitted effect of over 70% in size. The method in brief:
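Compounds are pin-transferred onto substrate mix (100 uM RS peptide, 1 uM ATP), then 25 nM Clk4 is added. After 1 hr at room temperature, ADP-Glo reagent runs 45 min, detection reagent 30 min, then luminescence is read.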

For experiment [9] the target is unchanged. Briefly: qHTS Assay for Inhibitors of CDC-like Kinase 4 (ADP-FP Assay) (AID 1795).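 Note: recombinant human CLK4 phosphorylating RS repeat peptide at 1 µM ATP; % is set by controls: 0 for no effect and ±100 for the full control effect; nearly all actives have a fitted effect of over 60% in size.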 The method in brief: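 FP readout: Orange Transcreener ADP2 tracer (4 nM) plus ADP antibody, read after 30 min at room temperature. Kinase step: 6.25 nM Clk4, 100 uM RS peptide, 1 uM ATP, pH 7.5, 1 h.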
The nature of experiment [10]: Primary qHTS for small molecule stabilizers of the endoplasmic reticulum resident proteome: Secreted ER Calcium Modulated Protein (SERCaMP) assay (AID 1508630). Note: % is set by controls: 0 for no effect and ±100 for the full control effect. The method in brief: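 The SH-SY5Y reporter protocol was run at 3 concentrations up to 38.3 uM (primary) or 11 concentrations (follow-up): 16 h compound, 100 nM thapsigargin for 4 h, then extracellular luciferase luminescence.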

Experiment [11] has as its target Rap guanine nucleotide exchange factor 3 (Homo sapiens) (UniProt O95398). Briefly: Confirmatory qHTS for agonist of cAMP-regulated guanine nucleotide exchange factor 3 (EPAC1) (AID 1645881).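 Note: EPAC1 catalysed release of BODIPY-GDP from Rap1B seen as fluorescence loss; 100% = effect of cAMP agonist control; nearly all actives have a fitted effect of over 75% in size.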
Experiment [12] deals with Lysosomal acid glucosylceramidase (Homo sapiens) (UniProt P04062). Briefly: Glucocerebrosidase-p2 (AID 348; in the data active = potency below about 10 µM; note: potency is the fitted concentration of half-maximal effect). The following applies: purified GBA, blue fluorogenic substrate, 40 min. The method in brief:
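Normal human glucocerebrosidase (0.2 nM) with blue fluorogenic substrate (80 uM final) in citrate/phosphate pH 5.9 with 10mM sodium taurocholate, 0.01% tween-20; 40 min RT, NaOH/glycine stop; fluorescence Ex 365/Em 440; AC50 from a titration from 0.6 nM upwards.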

The nature of experiment [13]: AP1 Signaling Pathway (AID 357; active = well fitted curve in either direction with a large enough effect, not every such curve was filed as active; note: % is set by controls: 0 for no effect and ±100 for the full control effect). The note with it: ME-180 AP-1-bla reporter, EGF-induced, beta-lactamase ratio, 5 h; at 7.69 µM (top of the series) unless noted. The method, boiled down:
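ME-180 cells with beta-lactamase reporter under AP-1 response element, stimulated with EC50 EGF; compounds tested in titration series, 5 h at 37 °C. CCF4 substrate added 2.5 h at room temperature; 460/530 nm emission ratio gave %activity and AC50.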

A short description of experiment [14]: Stat Signaling Pathway (AID 446; active = well fitted curve in either direction with a large enough effect, not every such curve was filed as active;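 note: ME-180 cervical cancer cells given 40 pM IL-6 alongside compound; SIE-controlled beta-lactamase reporter measured as 460/530 nm FRET emission ratio; % is set by controls: 0 for no effect and ±100 for the full control effect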). The following applies: ME-180 (cervical carcinoma) SIE beta-lactamase reporter, IL-6 stimulated, 5 h; at 7.69 µM (top of the series) unless noted. The method in brief:
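Emission at 460 and 530 nm (excitation 405 nm) reports SIE-controlled beta-lactamase in ME-180 cells. Cells received compound with 40 pM IL-6 for 5 hrs at 37 C; data scaled between 300 pM IL-6 and 125 nM JAK-inhibitor controls.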

Experiment [15] addresses Cytochrome P450 3A4 (Homo sapiens) (UniProt P08684). Briefly: qHTS Assay for Activators of Cytochrome P450 3A4 (AID 885). Note: nearly all actives have a fitted effect of over 65% in size. The method, boiled down:
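Activators are scored by enhanced luminescence from CYP3A4 conversion of luciferin-PPXE (25uM, equal to KM) to luciferin, after 60 min at RT with an NADPH-regenerating system.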

Experiment [16] concerns the target Rap guanine nucleotide exchange factor 3 (Homo sapiens) (UniProt O95398). Briefly: Confirmatory qHTS for antagonist of cAMP-regulated guanine nucleotide exchange factor 3 (EPAC1) (AID 1645880).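 Note: plate controls were DMSO only for no effect and full effect of the ATA control for full effect; nearly all actives have a fitted effect of over 55% in size.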 The method in brief:
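Released BODIPY-GDP fluoresces less than Rap1-bound BODIPY-GDP; the signal is followed at 480/540 nm at 5-min intervals over 30 min, after 5 min at room temperature. Reactions contain 100 nM EPAC1, 250 nM RAP1B-BODIPY-GDP and 50 uM GDP; results are normalized to ATA and DMSO.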

Experiment [17] concerns the target Rap guanine nucleotide exchange factor 4 (Homo sapiens) (UniProt Q8WZA2). Briefly: Confirmatory qHTS for agonist of cAMP-regulated guanine nucleotide exchange factor 4 (EPAC2) (AID 1645884).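 Note: nucleotide exchange releases bodipy-GDP from Rap1 and this lowers its fluorescence; % is set by controls: 0 for no effect and ±100 for the full control effect; nearly all actives have a fitted effect of over 65% in size.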
Experiment [18] has the same target. Briefly: Confirmatory qHTS for antagonist of cAMP-regulated guanine nucleotide exchange factor 4 (EPAC2) (AID 1645885). Note: % is set by controls: 0 for no effect and ±100 for the full control effect; nearly all actives have a fitted effect of over 25% in size.
Experiment [19] can be described thus: NFAT Signaling Pathway (AID 444; active = well fitted curve in either direction with a large enough effect, not every such curve was filed as active). The following applies: Jurkat NFAT-bla M1, carbachol, beta-lactamase ratio, 5 h; at 7.69 µM (top of the series) unless noted. The method in brief: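 Jurkat cells carrying an NFAT-driven β-lactamase reporter and co-transfected muscarinic M1 receptor were treated with compound plus carbachol (1 uM final, an EC50 level) for 5 h at 37 °C. CCF4 loading followed for 1 h at RT; 460/530 nm ratio gave %activity.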

Experiment [20] deals with Ubiquitin carboxyl-terminal hydrolase 1 (Homo sapiens) (UniProt O94782). Briefly: Inhibitors of USP1/UAF1: Pilot qHTS (AID 504865).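 Note: rhodamine fluorescence freed from ubiquitin-rhodamine substrate followed over time; top concentration of the series differs between compounds; % is set by controls: 0 for no effect and ±100 for the full control effect; nearly all actives have a fitted effect of over 35% in size.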 The method in brief:
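1nM USP1/UAF1 + cpd, 15 min RT; start w/ Ub-Rho 150nM final; kinetic FL 480/540 nm, 6 reads q60 s. Buffer 50mM HEPES pH 7.8, 0.5mM EDTA, 1mM TCEP, 0.01% Tween-20, 0.1 mg/ml BSA.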

[21] abbreviates: measured here: cell count channel max response.
Where [22] appears, read: measured here: lipid channel max response.

Results filed as inconclusive are left out. Active and inactive are the calls of the source. Unless noted, calls come from the whole dose curve; as a rule, active = well fitted curve in the direction sought with a large enough effect; inconclusive = small, poorly fitted or top-dose-only effect, or another doubt; inactive = no such curve, though single readings can be large; an effect the other way counts as inactive or inconclusive.

Chain of Lysosomal acid glucosylceramidase (Homo sapiens) (P04062 whole entry, looked up): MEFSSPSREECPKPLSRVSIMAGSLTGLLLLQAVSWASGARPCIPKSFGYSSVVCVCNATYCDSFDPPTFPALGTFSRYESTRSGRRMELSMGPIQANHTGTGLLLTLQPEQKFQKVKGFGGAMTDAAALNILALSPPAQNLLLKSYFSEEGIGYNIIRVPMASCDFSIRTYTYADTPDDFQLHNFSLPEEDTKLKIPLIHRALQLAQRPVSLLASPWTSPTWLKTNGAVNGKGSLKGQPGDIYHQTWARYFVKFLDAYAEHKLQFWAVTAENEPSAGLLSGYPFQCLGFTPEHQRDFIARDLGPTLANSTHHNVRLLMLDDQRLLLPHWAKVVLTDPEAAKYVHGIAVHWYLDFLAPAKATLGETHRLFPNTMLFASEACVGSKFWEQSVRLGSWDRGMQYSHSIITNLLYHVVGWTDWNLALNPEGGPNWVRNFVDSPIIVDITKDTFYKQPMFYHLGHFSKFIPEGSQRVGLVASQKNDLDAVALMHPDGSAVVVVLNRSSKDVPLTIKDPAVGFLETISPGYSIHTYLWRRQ
Chain of 3',5'-cyclic-AMP phosphodiesterase 4B (Homo sapiens) (Q07343 whole entry, looked up): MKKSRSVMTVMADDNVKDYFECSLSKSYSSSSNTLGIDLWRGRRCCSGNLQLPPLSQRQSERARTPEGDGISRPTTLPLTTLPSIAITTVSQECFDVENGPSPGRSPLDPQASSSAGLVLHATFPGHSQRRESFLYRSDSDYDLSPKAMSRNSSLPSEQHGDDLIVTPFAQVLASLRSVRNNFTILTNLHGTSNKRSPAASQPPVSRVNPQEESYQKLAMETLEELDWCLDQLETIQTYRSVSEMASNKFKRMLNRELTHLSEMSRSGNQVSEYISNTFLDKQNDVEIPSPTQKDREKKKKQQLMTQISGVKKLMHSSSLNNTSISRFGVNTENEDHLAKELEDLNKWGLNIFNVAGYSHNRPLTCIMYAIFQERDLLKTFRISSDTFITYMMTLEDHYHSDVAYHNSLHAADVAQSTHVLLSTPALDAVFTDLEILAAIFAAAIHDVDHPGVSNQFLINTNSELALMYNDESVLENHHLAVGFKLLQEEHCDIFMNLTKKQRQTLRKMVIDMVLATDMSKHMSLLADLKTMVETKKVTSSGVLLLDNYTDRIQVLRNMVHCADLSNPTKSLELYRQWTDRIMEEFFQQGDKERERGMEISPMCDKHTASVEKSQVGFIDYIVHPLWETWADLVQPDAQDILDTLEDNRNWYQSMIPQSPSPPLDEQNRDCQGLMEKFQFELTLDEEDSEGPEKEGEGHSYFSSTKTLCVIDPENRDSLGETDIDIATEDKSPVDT
Chain of Rap guanine nucleotide exchange factor 3 (Homo sapiens) (O95398 whole entry, looked up): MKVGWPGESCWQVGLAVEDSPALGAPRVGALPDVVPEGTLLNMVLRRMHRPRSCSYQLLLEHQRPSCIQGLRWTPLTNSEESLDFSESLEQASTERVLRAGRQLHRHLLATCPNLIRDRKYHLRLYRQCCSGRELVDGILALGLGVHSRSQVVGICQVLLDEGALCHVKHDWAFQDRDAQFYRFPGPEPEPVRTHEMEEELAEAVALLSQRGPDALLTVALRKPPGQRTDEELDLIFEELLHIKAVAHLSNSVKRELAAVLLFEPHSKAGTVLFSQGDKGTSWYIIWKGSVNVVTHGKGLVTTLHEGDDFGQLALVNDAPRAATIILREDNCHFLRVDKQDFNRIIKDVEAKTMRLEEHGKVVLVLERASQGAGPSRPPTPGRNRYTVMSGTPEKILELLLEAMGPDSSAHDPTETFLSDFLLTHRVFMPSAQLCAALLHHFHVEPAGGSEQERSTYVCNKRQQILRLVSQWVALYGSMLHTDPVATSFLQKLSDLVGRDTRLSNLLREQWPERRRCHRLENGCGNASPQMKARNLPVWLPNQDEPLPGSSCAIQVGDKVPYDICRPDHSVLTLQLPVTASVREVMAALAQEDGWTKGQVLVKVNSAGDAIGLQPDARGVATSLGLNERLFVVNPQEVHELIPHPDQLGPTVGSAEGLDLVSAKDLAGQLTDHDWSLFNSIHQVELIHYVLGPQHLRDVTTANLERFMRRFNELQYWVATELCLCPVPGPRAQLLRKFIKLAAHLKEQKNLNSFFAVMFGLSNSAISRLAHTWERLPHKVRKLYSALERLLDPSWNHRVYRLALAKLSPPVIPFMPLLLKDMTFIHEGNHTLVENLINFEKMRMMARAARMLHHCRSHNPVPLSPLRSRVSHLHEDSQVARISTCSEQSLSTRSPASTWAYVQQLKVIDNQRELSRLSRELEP
Chain of Cytochrome P450 1A2 (Homo sapiens) (P05177 whole entry, looked up): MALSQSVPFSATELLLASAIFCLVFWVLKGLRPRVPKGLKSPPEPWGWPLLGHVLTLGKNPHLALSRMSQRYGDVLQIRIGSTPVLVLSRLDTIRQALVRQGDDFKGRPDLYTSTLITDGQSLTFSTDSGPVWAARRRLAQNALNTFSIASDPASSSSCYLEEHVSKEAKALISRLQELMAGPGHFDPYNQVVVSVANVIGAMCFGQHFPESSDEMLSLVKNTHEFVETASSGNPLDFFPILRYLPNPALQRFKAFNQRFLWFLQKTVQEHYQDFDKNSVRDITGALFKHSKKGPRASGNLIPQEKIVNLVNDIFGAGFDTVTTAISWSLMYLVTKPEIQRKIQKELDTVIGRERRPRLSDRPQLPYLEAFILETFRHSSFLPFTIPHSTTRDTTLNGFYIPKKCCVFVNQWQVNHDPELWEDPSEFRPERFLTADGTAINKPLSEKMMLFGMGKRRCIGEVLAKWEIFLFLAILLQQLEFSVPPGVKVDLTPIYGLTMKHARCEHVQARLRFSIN
Chain of Dual specificity protein kinase CLK4 (Homo sapiens) (Q9HAZ1 whole entry, looked up): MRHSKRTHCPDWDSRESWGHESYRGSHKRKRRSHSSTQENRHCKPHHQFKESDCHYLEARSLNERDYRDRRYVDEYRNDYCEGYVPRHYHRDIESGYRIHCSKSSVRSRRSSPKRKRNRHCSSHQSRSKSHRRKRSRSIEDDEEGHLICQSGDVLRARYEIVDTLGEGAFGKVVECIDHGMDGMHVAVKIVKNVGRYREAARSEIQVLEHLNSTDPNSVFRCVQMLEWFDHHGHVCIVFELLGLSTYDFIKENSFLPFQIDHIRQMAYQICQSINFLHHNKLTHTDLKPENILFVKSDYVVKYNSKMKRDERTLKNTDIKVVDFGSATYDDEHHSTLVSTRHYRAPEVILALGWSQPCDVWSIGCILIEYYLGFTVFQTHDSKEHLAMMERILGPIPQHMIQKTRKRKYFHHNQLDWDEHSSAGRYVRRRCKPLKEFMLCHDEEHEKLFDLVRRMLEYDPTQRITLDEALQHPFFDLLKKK
Chain of Glucocorticoid receptor (Homo sapiens) (P04150 whole entry, looked up, the tested form may be a part): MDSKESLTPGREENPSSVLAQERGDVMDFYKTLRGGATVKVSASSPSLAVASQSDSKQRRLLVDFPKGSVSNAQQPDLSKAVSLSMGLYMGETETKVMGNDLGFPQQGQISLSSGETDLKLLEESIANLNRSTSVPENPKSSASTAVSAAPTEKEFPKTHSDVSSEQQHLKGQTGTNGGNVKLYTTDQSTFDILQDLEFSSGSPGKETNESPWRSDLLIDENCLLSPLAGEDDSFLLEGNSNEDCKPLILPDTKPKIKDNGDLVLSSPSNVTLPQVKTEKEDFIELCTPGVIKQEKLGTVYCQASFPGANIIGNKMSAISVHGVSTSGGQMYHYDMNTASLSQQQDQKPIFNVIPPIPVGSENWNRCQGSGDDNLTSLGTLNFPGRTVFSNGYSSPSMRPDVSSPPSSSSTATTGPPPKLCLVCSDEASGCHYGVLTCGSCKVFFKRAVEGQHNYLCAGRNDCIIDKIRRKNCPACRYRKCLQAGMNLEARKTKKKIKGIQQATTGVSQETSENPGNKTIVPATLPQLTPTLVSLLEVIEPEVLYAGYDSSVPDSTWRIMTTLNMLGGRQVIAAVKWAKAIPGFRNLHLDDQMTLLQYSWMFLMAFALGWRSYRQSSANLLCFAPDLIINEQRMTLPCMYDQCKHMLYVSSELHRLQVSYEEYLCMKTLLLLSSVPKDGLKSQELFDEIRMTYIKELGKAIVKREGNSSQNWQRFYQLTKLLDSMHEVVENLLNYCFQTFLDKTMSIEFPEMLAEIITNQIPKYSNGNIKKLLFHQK
Chain of Ubiquitin carboxyl-terminal hydrolase 1 (Homo sapiens) (O94782 whole entry, looked up): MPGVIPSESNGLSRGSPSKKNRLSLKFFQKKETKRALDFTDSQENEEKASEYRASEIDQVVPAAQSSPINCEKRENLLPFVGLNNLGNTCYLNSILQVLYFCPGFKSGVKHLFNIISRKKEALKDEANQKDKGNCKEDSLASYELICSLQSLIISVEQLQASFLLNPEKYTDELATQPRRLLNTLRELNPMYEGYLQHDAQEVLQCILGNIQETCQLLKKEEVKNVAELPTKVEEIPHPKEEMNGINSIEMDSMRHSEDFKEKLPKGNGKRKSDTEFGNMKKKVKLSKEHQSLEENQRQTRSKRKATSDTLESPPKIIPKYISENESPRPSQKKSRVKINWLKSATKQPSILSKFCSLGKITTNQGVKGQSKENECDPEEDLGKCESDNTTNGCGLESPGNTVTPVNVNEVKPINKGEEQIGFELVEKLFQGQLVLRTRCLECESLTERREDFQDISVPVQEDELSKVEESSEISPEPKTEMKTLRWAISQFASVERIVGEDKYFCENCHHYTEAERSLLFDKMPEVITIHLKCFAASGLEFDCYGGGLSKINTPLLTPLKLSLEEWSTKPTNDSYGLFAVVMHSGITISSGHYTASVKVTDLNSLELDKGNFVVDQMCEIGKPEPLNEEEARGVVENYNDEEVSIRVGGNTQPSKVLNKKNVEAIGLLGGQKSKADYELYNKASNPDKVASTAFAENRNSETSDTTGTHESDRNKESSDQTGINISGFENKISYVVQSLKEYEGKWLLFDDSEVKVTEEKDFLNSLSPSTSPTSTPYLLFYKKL

As to `COc1ccc(-c2nc3cnc(N4CCNCC4)nc3n(Cc3cccs3)c2=O)cc1`, the Potency in experiment [1] is 3.98 µM (active); in experiment [2] it was > 46 µM (inactive); in [3] it was > 46 µM (inactive). Further, the result in [4] and in experiment [11] was inactive. For the same compound, the Potency result in [5], in experiment [7], in experiment [8], in experiment [9] and in [10] was “inactive” in each case. Further, the activity change, negative = inhibition in [6] is 1.49% (inactive). The figures for the max response in [6] (setting [21]) and in experiment [6] (setting [22]) were 7.67% and 6.52%, respectively.

As to `O=C(Oc1ccccc1)N1CCC2(CCCN(c3ccccc3)C2)CC1`, the Potency was > 11.4 µM (inactive) in experiment [12], 15.8 µM (active) in [1] and > 46 µM (inactive) in experiment [3]. The activity change, negative = inhibition was 8.28% (inactive) in experiment [13] and -26.4% (inactive) in experiment [6]. The activity, negative = inhibition in experiment [14] is 8.61% (inactive). The outcome in experiment [4], in experiment [11] and in experiment [17] was inactive. For the same compound, the Potency entry in experiment [15], in experiment [10], in experiment [16] and in [18] was “inactive” in each case. Moreover, the max response is 17% in experiment [6] (setting [21]) and -12.6% in experiment [6] (setting [22]).

As to `FC(F)(F)c1ccccc1-c1cc(NCCN2CCOCC2)ncn1`, the Potency in experiment [12] is > 11.4 µM (inactive); in experiment [1], 12.6 µM (active); in [2], > 46 µM (inactive); in experiment [3], > 46 µM (inactive). The activity change, negative = inhibition in experiment [13] was 10.7% (inactive); in experiment [19] it was 27.7% (inactive); in experiment [6], 5.67% (inactive). Besides, in experiment [14], the activity, negative = inhibition is 14.2% (inactive). Moreover, in [4], the outcome was inactive. In addition, the Potency result in [5], in experiment [7], in experiment [8], in experiment [9], in experiment [20] and in [10] was “inactive” each time. Moreover, the figures for the max response in experiment [6] (setting [21]) and in [6] (setting [22]) were 25.8% and 30.8%, respectively.

For the compound `O=c1c(-c2cc(F)cc(F)c2)nc2cnc(N3CCOCC3)nc2n1C[C@H]1CCCO1`, the Potency is > 11.4 µM (inactive) in experiment [12], 2.51 µM (active) in experiment [1], > 9.22 µM (inactive) in experiment [2] and > 46 µM (inactive) in experiment [3]. In addition, the activity change, negative = inhibition was 10.4% (inactive) in experiment [13], -16% (inactive) in [19] and 5.53% (inactive) in [6]. Besides, the activity, negative = inhibition in experiment [14] is 0.32% (inactive). Also, in [4], the call was inactive. Also, the Potency result in experiment [5], in experiment [7], in experiment [8], in experiment [9], in experiment [20] and in experiment [10] was “inactive” each time. For the same compound, the results for the max response in experiment [6] (setting [21]) and in experiment [6] (setting [22]) were 8.91% and 13.4%, respectively.

For the origin of these results see PubChem BioAssay (NCATS).
